EPAC1 ag = agonists of human EPAC1; AID 720707; 0.073% of 360,000 active; O95398; Potency, µM (series often up to 154 µM), for inactives: top-dose activation, hits mostly activators; EPAC1 agonist qHTS, biochemical assay; response scale: 100% = response to 6.5 mM cAMP; note: nearly all actives have a fitted effect of over 60% in size
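Fluorescent GDP-exchange assay: 100 nM EPAC1 with 250 nM Rap1B preloaded with BODIPY-GDP and 50 uM GDP; compounds tested as concentration series, 5 min at room temperature, then read every 5 min for 30 min (ex 480/em 540 nm); normalized to 6.5 mM cAMP.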
EPAC2 ag = agonists of human EPAC2 (RAPGEF4); Q8WZA2; EPAC2 activation, biochemical qHTS; response scale: 100% = 6.5 mM cAMP response; Potency, µM (doses to about 154 µM), without a hit: at the highest dose activation, most hits filed as activators; 0.079% of 360,000 active; AID 720711; note: nearly all actives have a fitted effect of over 50% in size
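Guanine nucleotide exchange by EPAC2 is measured as reduced fluorescence of BODIPY-GDP once it is released from 250 nM Rap1B. Plates are read kinetically for 30 min at room temperature; results are scaled to 6.5 mM cAMP.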
EPAC1 antag = EPAC1 (human) antagonism. O95398. Potency, µM (doses to about 115 µM), without a hit: top-dose activity change, negative = inhibition, hits mostly inhibitors. EPAC1 GEF assay, Rap1b-BODIPY-GDP exchange fluorescence. 0.14% of 360,000 active;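 note: plate controls were vehicle for no effect and positive control for full effect; nearly all actives have a fitted effect of over 50% in size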
USP1 inh = inhibitors of human USP1/UAF1 deubiquitinase. O94782. recombinant USP1/UAF1, Ub-Rhodamine cleavage fluorescence. Potency, µM (highest dose often 57.1 µM), for inactives: at the top dose activity change, negative = inhibition, hits mostly inhibitors. 0.23% of 390,000 active. AID 743255; note: % is set by controls: 0 for no effect and ±100 for the full control effect; nearly all actives have a fitted effect of over 60% in size
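In this screen, compounds sit with the deubiquitinase complex (1nM) for 15 min at room temperature before Ub-Rho is added at 150nM final. Fluorescence rise is then followed for 6 reads every 60 seconds.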
EPAC2 antag = antagonists of human EPAC2; Q8WZA2; EPAC2 GEF exchange of Rap1B-BODIPY-GDP, fluorescence; Potency, µM (highest dose often 114 µM), for the others: at the top dose activity, negative = inhibition, actives largely listed as inhibitors; 0.18% of 360,000 active; AID 720708; note: % is set by controls: 0 for no effect and ±100 for the full control effect; nearly all actives have a fitted effect of over 45% in size
BRCA1 expr act = increases BRCA1 expression; MCF7-BRCA1-FFLuc reporter, luminescence, 48 h; response scale: scaled: vehicle 0%, 10 µM genistein 100%; Potency, µM (titrated, usually from 46.1 µM), inactives show at the top dose activation, usual class: activators; 1.1% of 380,000 active; AID 624202; note: nearly all actives have a fitted effect of over 80% in size
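Quantitative HTS in MCF7 cells stably reporting BRCA1 expression via firefly luciferase. Compound treatment lasts 48 h at 37 °C in phenol-red free MEM. Activation is expressed relative to genistein at 10 microM and DMSO.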
Active calls of the source: *; i = inactive; u = inconclusive; x = not tested or not shown; [ ] = dose if it differs, or a comment. In the library only some 1.4% were active in any assay of this set; here they are far more common. Calls come from the whole dose curve; as a rule, active = well fitted curve in the direction sought with a large enough effect; inconclusive = small, poorly fitted or top-dose-only effect, or another doubt; inactive = no such curve, though single readings can be large; an effect the other way counts as inactive or inconclusive. Potency is the fitted concentration of half-maximal effect.

SMILES	EPAC1 ag	EPAC2 ag	EPAC1 antag	USP1 inh	EPAC2 antag	BRCA1 expr act
Cc1cc(C)c2nc(N3CCCC(C(=O)NCCN4CCOCC4)C3)sc2c1 (stereo not given)	-3%	1%	9%	-25%	6%	2.8µM*
O=C(NCCc1cccs1)C1CC(c2ccc([N+](=O)[O-])cc2)=NO1 (stereo not given)	-11%	-3%	16%	u	9%	10µM*
CCCN1CNc2c(c(=O)[nH]c(=S)n2CCc2cccc(Cl)c2)C1	x	x	x	x	x	0%
COc1ccc(OC)c(-c2noc(N3CCN(c4cc(C)ccc4C)CC3)n2)c1	x	x	x	-9%	x	-7%
CCCCCCCCCC[n+]1ccc(/C=C/c2ccc(N(C)C)cc2)c2ccccc21	x	x	x	x	x	-80%
COCCn1c(-c2ccc(OC)cc2)nc2oc3cc(OC)ccc3c(=O)c2c1=O	7%	5%	7%	u	8%	-8%
O=C(COC(=O)c1ccccc1OCCOc1ccccc1)Nc1ccc(Br)cc1	x	x	x	x	x	110%
O=C(Cc1ccccc1)N/N=C/c1ccc2c(c1)OCO2	3%	11%	-6%	-2%	1%	1.3µM*
O=C(/C=C/c1cccc2ccccc12)NCCC1=CCCCC1	-1%	-7%	-4%	-17%	-2%	11µM*
Cc1cc(C)nc(Nc2ccc(O)cc2)n1	-8%	2%	-11%	-25%	3%	19%
Cc1cccc(-c2noc(CNC(=O)c3ccccc3Br)n2)c1	x	x	x	-3%	x	x
O=C(CNC(=S)NC(=O)C1CCCCC1)c1ccccc1	-2%	9%	-4%	6%	0%	6.3µM*
CC(C)(C)c1ccc(C(=O)NCCC(=O)NNC(=O)COc2ccc(F)cc2)cc1	12%	6%	6%	-23%	-1%	18%
Cc1c(C(=O)O)cccc1-c1ccc(C=O)o1	-4%	1%	3%	-12%	4%	7.9µM*
Oc1ccccc1-c1nnc(COc2ccc(Cl)cc2Cl)o1	-1%	6%	u	-3%	0%	13µM*
CCc1nnc(NC(=O)Nc2ccccc2OC)s1	-2%	1%	-3%	-5%	5%	6.3µM*
Cc1cc2nc(-c3ccc(SCc4ccccc4C#N)nc3)[nH]c2cc1C	9%	13%	1%	-5%	0%	63%
COc1ccccc1OCc1cc(C(=O)N2CC3C[C@@H]4CC2C[C@H](C3)C4)no1	3%	11%	-13%	-9%	-11%	7.9µM*
COCCCNC(=O)C(C#N)c1nc2ccccc2nc1N1CCN(Cc2ccccc2)CC1 (stereo not given)	1%	-48%	7%	-8%	79µM*	-46%
Cc1nn2cc(-c3ccc(Cl)cc3)cnc2c1Cl	1%	5%	-18%	-5%	-9%	3.2µM*
CCC(=O)Nc1ccc(S(=O)(=O)NCc2ccc3c(c2)CCN3C(=O)c2ccc(C)cc2)cc1	x	x	x	10%	x	x
CC(=O)O[C@@]12CO[C@@H]1C[C@H](O)[C@@]1(C)C(=O)[C@H](O)C3=C(C)[C@@H](OC(=O)C(O)[C@@H](NC(=O)OC(C)(C)C)c4ccccc4)C[C@@](O)([C@@H](OC(=O)c4ccccc4)[C@H]21)C3(C)C (stereo not given in full)	x	x	x	x	x	0%
O=C(NCCC(F)(F)F)c1cccc2c(-c3ccc(F)c(F)c3)coc12	-1%	3%	-21%	x	-12%	18%
CS(=O)(=O)N(CC(=O)Nc1ccc2c(c1)OCO2)c1ccccc1	4%	3%	-2%	-2%	-3%	25%
Cc1ccc(-c2nn(-c3ccccc3)cc2C(=O)Nc2ccc(C(=O)O)cc2)cc1	-7%	3%	-9%	u	10%	10µM*
SMILES	EPAC1 ag	EPAC2 ag	EPAC1 antag	USP1 inh	EPAC2 antag	BRCA1 expr act
Nc1ccc(/C=C/c2cc(Cl)nc3ccccc23)cc1	x	x	x	x	x	-59%
O=C(CN1C(=O)C2CC=CCC2C1=O)Nc1cc(C(F)(F)F)ccc1N1CCCC1 (stereo not given)	-3%	6%	4%	-16%	-4%	-14%
CCCCN1C(=O)C(=O)N(c2ccccc2)C1=S	3%	-8%	1%	0%	-4%	5µM*
CCOC(=O)/C(=C/C=C1\Sc2cc(C)c(C)cc2N1CC)C(C)=O	20%	31%	4%	25µM*	114%	-15%
COC(=O)c1sc(-c2ccc(Cl)cc2)cc1N	13%	-13%	10%	-8%	-2%	4µM*
COc1ccc(N2CCN(C(c3ccccc3)c3nnnn3C(C)C)CC2)cc1 (stereo not given)	x	x	x	x	x	0%
O=c1[nH]c(=S)[nH]c2c1C(c1ccc(Br)cc1)c1c([nH]c(=S)[nH]c1=O)O2	-7%	3%	35µM*	u	1%	-45%
CC(C)(C)n1ncc2c(=O)n(CC(=O)c3ccccc3)cnc21	-3%	-7%	-11%	-17%	-1%	13µM*
COc1ccc(Nc2ncnc3c2nc2n3CCCCC2)cc1	x	x	x	-25%	x	10µM*
Cc1ccc(NC(=O)C2CCN(S(=O)(=O)c3ccc4c(c3)NC(=O)C(C)S4)CC2)cc1Cl (stereo not given)	4%	6%	-25%	-17%	-5%	0%
C/C(=N\NC(=O)c1ccoc1C)c1cccc2ccccc12	3%	4%	12%	-16%	3%	0%
CN(c1cccc(F)c1)c1cc2c(c3c1ccn3C)C1CCC2O1 (stereo not given)	5%	3%	5%	x	-25%	-21%
O=C(Nc1nccs1)c1ccc(NC(=O)c2ccco2)cc1	4%	11%	-5%	-6%	0%	5µM*
COc1ccc(Nc2nc(-c3ccccc3)nc3ccccc23)c(OC)c1	20%	14%	-14%	-19%	-5%	-39%
COc1ccc2c(c1)Cc1sc(NC(=O)c3cccc(C)c3)nc1-2	x	x	x	35µM*	x	x
CC(=NNC1=NCCN1)c1cnn(C2=NCCN2)c1C	1%	1%	-1%	x	-3%	-2%
Cc1[nH][nH]c(=O)c1C(c1c(C)[nH][nH]c1=O)c1cn(Cc2ccc(Cl)c(Cl)c2)c2ccccc12	26%	7%	-24%	28µM*	-6%	-19%
Cc1ccc(S(=O)(=O)N2[C@H](CC(=O)c3cccs3)OC[C@@H]2C)cc1	4%	12%	-3%	x	-26%	x
CC1CCCCN1C(=O)CSc1n[nH]c(-c2ccccc2)n1 (stereo not given)	x	x	x	-15%	x	x
CN1C(=O)N(CC(=O)Nc2ccc3c(c2)OCO3)C(=O)C12CCCCC2	5%	7%	12%	-22%	4%	23%
O=C(Nc1cccc(Cl)c1)Nc1nnc([C@@H]2C[C@H](O)[C@@H](CO)O2)s1	-14%	9%	10%	x	0%	u
